We go through nine molecules from PubChem BioAssay (NCATS).

Records with an inconclusive call do not appear. Values without a mark were called inactive. The source made the active and inactive calls. The call rests on the fitted dose curve; in most records, active means well fitted curve in the direction sought with a large enough effect; inconclusive means small, poorly fitted or top-dose-only effect, or another doubt; inactive means no such curve, though single readings can be large; an effect the other way counts as inactive or inconclusive.

Test [1] in a line: Quantitative High-Throughput drug screen in 47 multiple myeloma cell lines against the NCATS MIPE library collection: KMS26_JCRB cell viability assay (AID 1918975). Further: nearly all actives have a fitted effect of over 45% in size. The method, boiled down: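 Steps: seed 500 cells per well; pin-transfer MIPE 4.0 library; incubate 48 h at 37C, 5% CO2, humidified; add CellTiter-Glo, 5 min room temperature; read luminescence.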
A short description of test [2]: Quantitative High-Throughput drug screen in 47 multiple myeloma cell lines against the NCATS MIPE library collection: MOLP8_DSMZ cell viability assay (AID 1918977). Further: nearly all actives have a fitted effect of over 45% in size. The procedure, abridged:
(§1)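 Cells were exposed to library compounds for 48 hours, after which ATP was measured by CellTiter-Glo. Signal was taken as median relative luminescence units.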

Test [3] in a line: Quantitative High-Throughput drug screen in 47 multiple myeloma cell lines against the NCATS MIPE library collection: NCIH929_DSMZ cell viability assay (AID 1918978). Further: nearly all actives have a fitted effect of over 35% in size. The method, boiled down: as §1
Test [4] is described as follows: Quantitative High-Throughput drug screen in 47 multiple myeloma cell lines against the NCATS MIPE library collection: OCIMY1_PLB cell viability assay (AID 1918979). Further: nearly all actives have a fitted effect of over 35% in size. The procedure, abridged:
as §1

Test [5] is described as follows: Quantitative High-Throughput drug screen in 47 multiple myeloma cell lines against the NCATS MIPE library collection: MM1S_ATCC cell viability assay (AID 1918980). Further: nearly all actives have a fitted effect of over 45% in size. The method, boiled down: as §1
Test [6] can be described thus: Quantitative High-Throughput drug screen in 47 multiple myeloma cell lines against the NCATS MIPE library collection: MM1R_ATCC cell viability assay (AID 1918981). Further: nearly all actives have a fitted effect of over 35% in size. The method, boiled down:
as §1

A short description of test [7]: Quantitative High-Throughput drug screen in 47 multiple myeloma cell lines against the NCATS MIPE library collection: LP1_DSMZ cell viability assay (AID 1918982). Further: nearly all actives have a fitted effect of over 35% in size. The procedure, abridged: as §1
Test [8] can be described thus: Quantitative High-Throughput drug screen in 47 multiple myeloma cell lines against the NCATS MIPE library collection: L363_DSMZ cell viability assay (AID 1918984). Further: nearly all actives have a fitted effect of over 40% in size. The following applies: L363 myeloma viability, CellTiter-Glo ATP luminescence, 48 h; viability (% of control): at 45.8 µM (top of the series). The procedure, abridged:
as §1
(In general: Cellular ATP, detected with luciferase, serves as a proxy for viable cell number.)

The nature of test [9]: Quantitative High-Throughput drug screen in 47 multiple myeloma cell lines against the NCATS MIPE library collection: KMS34_JCRB cell viability assay (AID 1918985). Further: nearly all actives have a fitted effect of over 40% in size. The method, boiled down:
as §1

Test [10] is described as follows: Quantitative High-Throughput drug screen in 47 multiple myeloma cell lines against the NCATS MIPE library collection: OCIMY7_PLB cell viability assay (AID 1918987). Further: nearly all actives have a fitted effect of over 65% in size. The following applies: OCI-MY7 myeloma viability, CellTiter-Glo ATP, 48 h; viability (% of DMSO): at 45.8 µM (top of the series). The procedure, abridged:
as §1

Test [11] can be described thus: Quantitative High-Throughput drug screen in 47 multiple myeloma cell lines against the NCATS MIPE library collection: OCIMY5_PLB cell viability assay (AID 1918988). Further: nearly all actives have a fitted effect of over 65% in size. The procedure, abridged: as §1
A short description of test [12]: Quantitative High-Throughput drug screen in 47 multiple myeloma cell lines against the NCATS MIPE library collection: OPM1_PLB cell viability assay (AID 1918989). Further: nearly all actives have a fitted effect of over 40% in size. The procedure, abridged:
as §1

The nature of test [13]: Quantitative High-Throughput drug screen in 47 multiple myeloma cell lines against the NCATS MIPE library collection: U266_ATCC cell viability assay (AID 1919864). Further: nearly all actives have a fitted effect of over 35% in size. The procedure, abridged: as §1
Test [14] can be described thus: Quantitative High-Throughput drug screen in 47 multiple myeloma cell lines against the NCATS MIPE library collection: XG6_PLB cell viability assay (AID 1919865). Further: nearly all actives have a fitted effect of over 40% in size. The method, boiled down: as §1
Test [15] can be described thus: Quantitative High-Throughput drug screen in 47 multiple myeloma cell lines against the NCATS MIPE library collection: XG1_PLB cell viability assay (AID 1919866). Further: nearly all actives have a fitted effect of over 35% in size. The procedure, abridged:
as §1

The nature of test [16]: Quantitative High-Throughput drug screen in 47 multiple myeloma cell lines against the NCATS MIPE library collection: KMS28PE_JCRB cell viability assay (AID 1918983). Further: nearly all actives have a fitted effect of over 35% in size. The procedure, abridged:
as §1

A short description of test [17]: Quantitative High-Throughput drug screen in 47 multiple myeloma cell lines against the NCATS MIPE library collection: MMM1_PLB cell viability assay (AID 1918976). Further: nearly all actives have a fitted effect of over 35% in size. The method, boiled down:
as §1

A short description of test [18]: Quantitative High-Throughput drug screen in 47 multiple myeloma cell lines against the NCATS MIPE library collection: SKMM1_PLB cell viability assay (AID 1919863). Further: nearly all actives have a fitted effect of over 35% in size. The conditions noted are these: SKMM1 myeloma viability, CellTiter-Glo ATP, 48 h; viability: stronger effect = lower value. The procedure, abridged:
as §1
Potency means the concentration at half of the fitted maximal effect.

On to `CN1CCN(c2ncc(-c3cc(Cl)cc(Cl)c3Cl)c(N)n2)CC1`, for which the Potency entry in [1], in test [2], in [4], in [6], in test [7] and in test [9] was “inactive” each time. Moreover, the Potency entry in [11] and in test [12] was “inactive” each time. Also, the Potency in [3] is 23.5 µM (active); in test [5], 11.8 µM (active); in test [8] it was 18.7 µM (active); in test [10], 33.2 µM (active); in [13] it was 26.4 µM (active); in test [14] it was 7.43 µM (active). The Potency in test [15] is 7.43 µM (active).

On to `CCc1cc(-c2n[nH]c(C)c2-c2ccc3c(c2)OCCO3)c(O)cc1O`, for which the Potency in [1] is 5.26 µM (active); in test [2], 2.64 µM (active); in [3], 8.33 µM (active); in test [6], 6.62 µM (active); in test [16], 4.18 µM (active); in test [8] it was 0.148 µM (active). In addition, the Potency in test [9] was 3.32 µM (active); in test [10] it was 1.66 µM (active); in [11], 3.72 µM (active); in [13] it was 7.43 µM (active); in test [14], 9.35 µM (active); in test [15], 4.18 µM (active).

As for `CC(C)(C)c1[nH]cnc1C=c1[nH]c(=O)c(=Cc2ccccc2)[nH]c1=O`, the figures for the Potency in test [1], in test [17] and in test [3] were 0.0241 µM (active), 15.2 µM (active) and 0.0215 µM (active), respectively. For the same molecule, the Potency entry in test [15] is “inactive”.

Turning to `CC[C@H](CC#N)OC(=O)N[C@@H](C)c1cccc(NC(=O)Nc2ccc(-c3cnco3)c(OC)c2)c1`, the Potency was 20.9 µM (active) in test [1]; 20.9 µM (active) in test [17]; 1.18 µM (active) in [5]; 1.18 µM (active) in test [16]; 3.72 µM (active) in test [10]; 3.72 µM (active) in [11]. Moreover, the Potency in [12] is 13.2 µM (active); in test [18], 1.18 µM (active); in [13] it was 1.48 µM (active); in test [14], 2.96 µM (active).

With `NCC1CCC(C(=O)O)CC1` (stereo not given), the Potency entry in test [1], in test [4], in test [6], in test [16], in test [8] and in [9] was “inactive” each time. The Potency result in [12] and in [14] was “inactive” each time. The Potency is 0.0148 µM (active) in test [17] and 5.9 µM (active) in test [13].

With `CN(C)c1ccc(-c2nc3ncc(Cl)c(N4CCN(CC(=O)Nc5nccs5)CC4)c3[nH]2)cc1`, the Potency was 5.9 µM (active) in test [1]; 9.35 µM (active) in test [17]; 3.72 µM (active) in [6]; 5.26 µM (active) in [16]; 2.96 µM (active) in test [9]; 1.66 µM (active) in [10]. For the same molecule, the Potency in test [11] is 5.26 µM (active); in test [12], 1.87 µM (active); in test [18], 14.8 µM (active); in test [14], 2.64 µM (active). The Potency result in test [7] and in test [8] was “inactive” throughout.

Regarding `COc1cc2nc(-c3cc(F)ccc3O)nc(N[C@@H]3CNC[C@@H]3C(C)(C)O)c2cc1OC`, the Potency in test [1] was 18.7 µM (active); in [2], 5.9 µM (active); in [3] it was 7.43 µM (active); in test [4], 18.7 µM (active); in test [5], 18.7 µM (active); in [6] it was 9.35 µM (active). Further, the Potency in [7] was 9.35 µM (active); in test [16], 20.9 µM (active); in test [8] it was 1.87 µM (active); in test [9], 16.6 µM (active); in test [10], 2.64 µM (active); in [11], 13.2 µM (active). Further, the Potency in [12] was 3.72 µM (active); in [13] it was 20.9 µM (active); in test [14], 0.935 µM (active).

Turning to `COC1CCC(C(=O)c2ccc3nc4c(cc3c2)CCCO4)CC1` (stereo not given), the Potency in test [1] is 23.5 µM (active); in [17] it was 2.64 µM (active); in test [3] it was 23.5 µM (active); in [5], 20.9 µM (active); in test [6], 18.7 µM (active); in test [16] it was 23.5 µM (active). The Potency in test [8] was 23.5 µM (active); in test [9] it was 29.6 µM (active); in test [11] it was 26.4 µM (active); in [12], 14.8 µM (active); in [18] it was 26.4 µM (active); in test [13] it was 18.7 µM (active). The figures for the Potency in test [14] and in [15] were 16.6 µM (active) and 14.8 µM (active), respectively.

As for `Cc1ccc2c(c1)c1c(n2CCc2ccc(C)nc2)CCN(C)C1`, the Potency result in [1], in test [2], in test [3], in [4], in test [5] and in test [6] was “inactive” each time. Also, the Potency entry in [16] is “inactive”. Besides, the Potency in test [14] was 16.6 µM (active).
